# Measurements as given in PubChem BioAssay (NCI).
# Compounds without any hit were thinned out: in the full panel of roughly 83,000, 20% have a hit.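 Interpretation: 100, growth as untreated; towards 0, rising growth inhibition; 0, no net growth; 0 to -100, cell death. Compounds scoring below 10 were considered active.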 Values without a mark were called inactive. The source made the active and inactive calls.
# Key:
# Experiment in all cases: NCI-60 one-dose screen, 48 h (100 = growth as untreated, 0 = no growth, -100 = all killed)
# Settings in all cases: 10 µM unless noted
# [1] = system: HCT-15 colon
# [2] = system: HT29 colon
# [3] = system: SNB-75 CNS
# [4] = system: SNB-19 CNS
# [5] = system: U251 CNS
# [6] = system: PC-3 prostate
# [7] = system: SK-MEL-5 melanoma
# [8] = system: LOX IMVI melanoma
# [9] = system: SK-MEL-28 melanoma
# [10] = system: SK-MEL-2 melanoma
# [11] = system: EKVX NSCLC
# [12] = system: SN12C renal
# [13] = system: UO-31 renal
# [14] = system: ACHN renal
# [15] = system: CAKI-1 renal
# [16] = system: A498 renal
# [17] = system: CCRF-CEM leukemia
# [18] = system: MOLT-4 leukemia
# [19] = system: UACC-62 melanoma
# [20] = system: TK-10 renal
Structure (SMILES),growth [1],growth [2],growth [3],growth [4],growth [5],growth [6],growth [7],growth [8],growth [9],growth [10],growth [11],growth [12],growth [13],growth [14],growth [15],growth [16],growth [17],growth [18],growth [19],growth [20]
Cc1cccc(N2CCN(C(=S)c3ccc4c(c3)OCO4)CC2)c1,12.5%,6.38% (active),-21.4% (active),47.1%,20.7%,19.5%,6.14% (active),32.8%,54%,9.2% (active),47.1%,40%,25.6%,43.1%,15.1%,11.7%,16.5%,22%,,
Cc1cc(C)c(-c2c(O)c(Br)c(-c3c(C)cc(C)c(Br)c3C)c(O)c2Br)c(C)c1Br,10.2%,2.43% (active),33.4%,47.5%,19.8%,27.7%,,-26% (active),49.1%,-22.3% (active),19.2%,37.2%,-29.9% (active),14.1%,5.75% (active),64.7%,35.6%,28.9%,14.8%,12%
N=c1c2c(=N)n3c(nc2nc2n1-c1ccccc1Sc1ccccc1-2)sc1cc(Cl)ccc13,15.7%,26.4%,53.4%,30.7%,9.17% (active),19.4%,,,25%,-2.45% (active),13.8%,25%,7.88% (active),18.2%,8.56% (active),0.653% (active),37.7%,48.4%,13.8%,33.6%
COC(=O)c1c2c(n3ccc(C)cc13)C(=O)c1ccccc1C2=O,53.6%,61.5%,109%,78.3%,77.3%,48.9%,,58.3%,,71.6%,76.3%,75.9%,41%,56.3%,59.2%,78.3%,46.8%,51.4%,78.3%,85.8%
CC(C)(C)c1cc(C=Nc2cccc(C(F)(F)F)c2)c(O)c(C(C)(C)C)c1,83.7%,81%,83.6%,93.9%,77.6%,80.2%,,101%,107%,102%,107%,98.8%,80.7%,111%,90.4%,108%,62.5%,85.3%,101%,84.8%
CN(C)c1ccc(-c2cc(-c3ccc(Nc4nc(Nc5ccc(Cl)cc5)nc(Nc5ccc(Cl)cc5)n4)cc3)nc(N)c2C#N)cc1,75.9%,80.3%,83.8%,97.8%,63.3%,57.7%,,72.7%,88.7%,68.5%,79.8%,113%,67.5%,82.4%,82.3%,92.5%,46.9%,45%,91%,104%
CCCCCCCC/C=C\CCCCCCCCOc1ccc(CC(=O)NCC[N+](C)(C)C)cc1,60.4%,24.5%,34.6%,13.4%,16.9%,4.88% (active),,83.2%,91.7%,101%,87.8%,50%,92.8%,60.8%,44.6%,68.9%,54.6%,75.1%,61.3%,
NC(=O)c1ccc(NC(=O)c2oc3ccccc3c2-c2cnn(-c3ccccc3)c2)cc1,43.2% [50 µM],2.07% [50 µM] (active),-25.5% [50 µM] (active),2.3% [50 µM] (active),-19.2% [50 µM] (active),6.29% [50 µM] (active),,-22.6% [50 µM] (active),25.6% [50 µM],61.5% [50 µM],7.54% [50 µM] (active),14.7% [50 µM],-1.76% [50 µM] (active),-11.1% [50 µM] (active),,16.4% [50 µM],73.1% [50 µM],61.2% [50 µM],45.3% [50 µM],44.5% [50 µM]
Cc1[nH]c(/C=C/C(=O)c2ccc(C(F)(F)F)c(F)c2)c(C)c1C(=O)NCC(C)C,93.8%,102%,89.4%,92.2%,100%,103%,,90.5%,106%,110%,96.1%,97.9%,92%,101%,,69%,101%,101%,96.6%,109%
N#Cc1nc(-c2ccc(F)cc2)oc1S(=O)(=O)N1CCN(c2ccc(F)cc2)CC1,14%,65.9%,87.6%,96.9%,86.7%,92%,,,104%,90.9%,113%,85%,81.2%,77.5%,100%,113%,4.6% (active),1.8% (active),90.6%,86%
COc1ccc(C2=Nc3c(N)ncnc3NC(c3cccc(Nc4ccnc5cc(C(F)(F)F)ccc45)c3)C2)cc1 (stereo not drawn),32.4%,42.6%,56.7%,68.2%,54.5%,42.2%,,61.8%,84%,73.7%,54%,63.9%,45.2%,78.8%,61.5%,65.2%,42.4%,19.7%,76.1%,95.6%
CC/C(Cc1ccccc1)=C(\c1ccc(OCCN2CCCCCC2)cc1)c1ccc(OC(=O)NCc2ccccc2)cc1,9.25% (active),5.23% (active),66.4%,72.5%,49.6%,54.8%,72.5%,,87.2%,98.9%,69.5%,66%,59.2%,95%,93.8%,82.5%,47.5%,42.6%,,91.6%
C=CCn1c(SCC(=O)Nc2ccc(C(=O)/C=C/c3cc(OC)c(OC)c(OC)c3)cc2)nnc1-c1cc(-c2ccc(OC)cc2)nc2ccccc12,83.4%,101%,85.1%,90.3%,88.3%,80%,,,101%,102%,100%,90.3%,76.3%,89.2%,81.5%,89%,66.6%,66.4%,90.1%,121%
CC(C)CN1CC(C(=O)Nc2ccc3c(c2)-c2ccccc2C3)CC1=O (stereo not drawn),49.7% [50 µM],87.8% [50 µM],45.7% [50 µM],72.1% [50 µM],72.8% [50 µM],57.1% [50 µM],,75.9% [50 µM],80% [50 µM],81.8% [50 µM],70.8% [50 µM],72.5% [50 µM],43.7% [50 µM],64.8% [50 µM],62.5% [50 µM],85.8% [50 µM],74.5% [50 µM],61.8% [50 µM],47.3% [50 µM],87.2% [50 µM]
CCOC(=O)c1c(C)nc2ccccc2c1/C=C/c1ccc(OC)cc1,66%,73.5%,76.2%,75.9%,79.8%,60.2%,2.63% (active),,96.2%,64.3%,54.9%,79.8%,52.3%,58.8%,56.8%,77.9%,56.4%,26.1%,,85.8%
COC(=O)C1=Nc2ccc(F)cc2/C1=C\c1sc(Nc2ccc(O)cc2)nc1O,74.3%,106%,33.8%,45.7%,46.4%,52.1%,,,66.1%,47.3%,89.8%,85.7%,62.6%,84.9%,55.5%,42.4%,28.2%,30.4%,34.3%,96.9%
